From PubChem
NS1 function inh = inhibitors of influenza NS1 protein function; Potency, µM (top dose mostly 46.1 µM); 0.4% of 270,000 active; calls by dose curve; also: actives are rising curves; nearly all actives have a fitted effect of over 50% in size
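S. cerevisiae expressing influenza A NS1, grown in glucose, washed, then diluted 1:100 into pH 6.0 -URA galactose medium with 23 nl compound. Growth recovery read as OD600; NS1-free strain serves as control.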
Pf growth 48h = inhibits P. falciparum growth in the first generation, 48 h | 5.9% of 310,000 active | Potency, µM (highest dose often 28.7 µM), usual class: inhibitors | P. falciparum luciferase growth in erythrocytes, 48 h
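Luciferase-expressing parasites in RBCs, 2% Hct / 0.1% parasitemia final; RPMI 1640 + 0.5% Albumax; 37 C, 5% CO2, one generation; luminescence read-out, lower signal = inhibition.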
SARS PLP yeast = SARS-CoV PLP inhibition in yeast. 0.19% of 330,000 active. AID 485353. Potency, µM (series often up to 32.9 µM), usual class: activators. S. cerevisiae expressing SARS-CoV PLpro, growth rescue; calls by dose curve; also: nearly all actives have a fitted effect of over 55% in size
Pf growth 96h = P. falciparum growth inhibition at 96 hour, primary screen for plastid delayed-death inhibitors | P. falciparum luciferase reporter growth, 96 h | Potency, µM (top dose mostly 28.7 µM), usual class: inhibitors | 6.9% of 320,000 active | AID 504834
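Parasite growth measured via integrated firefly luciferase reporter in P. falciparum. Infected erythrocytes at 2% hematocrit, 0.05% parasitemia final were treated 96 hours at 37 C under 5% CO2, and luminescence was read.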
AMA1-RON2 inh = inhibitors of Plasmodium falciparum AMA1-RON2 interaction. AlphaScreen AMA1-biotinylated RON2 peptide binding. Potency, µM (titrated, usually from 58.2 µM), hits mostly inhibitors. 0.2% of 360,000 active; also: nearly all actives have a fitted effect of over 45% in size
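AMA1 (3D7) with his tag at 25 nM final met compounds first, then biotinylated RON2 peptide at 25 nM; detection used donor plus acceptor beads, 10 µg/mL apiece, read by AlphaScreen after 30 min at room temperature.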
HCV inhibitor = inhibitors of hepatitis C virus infection | Potency, µM (titrated, usually from 41.8 µM), actives largely listed as inhibitors | 3.4% of 340,000 active | Huh7.5.1 HCVcc-Cre infection, luciferase reporter, 44 h
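Compounds are dispensed onto cells plated 4 h earlier at 1,000 per well, with HCVcc-Cre virus (about 0.5 moi) added next. Following 44 h of culture, luminescent signal is measured for 15 sec after 15 min with substrate at room temperature.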
Each line names hits and unclear results; the compound was inactive in the other large screens. Hits are enriched below; roughly 12% of the tested compounds scored in any of these assays. Unless noted, calls follow the shape of the dose curve; as a rule, active = well fitted curve in the direction sought with a large enough effect; inconclusive = small, poorly fitted or top-dose-only effect, or another doubt; inactive = no such curve, though single readings can be large; an effect the other way counts as inactive or inconclusive.

O=C(Nc1ccn(Cc2c(F)c(F)c(F)c(F)c2F)n1)c1cccc(Cn2cc([N+](=O)[O-])cn2)c1	Pf growth 96h inconclusive, HCV inhibitor inconclusive (no result: Pf growth 48h)
Cc1ccc(NC(=O)c2ccc(Cl)c(S(=O)(=O)N3CCCCC3)c2)nc1	Pf growth 48h 9.3µM, Pf growth 96h 10µM, HCV inhibitor inconclusive (no result: NS1 function inh)
COc1ccc2[nH]c3c(c2c1)CCN1C(=O)N([C@@H](C)C(=O)NCCc2ccc(OC)c(OC)c2)C(=O)[C@]31C	Pf growth 48h inconclusive, Pf growth 96h 10µM, HCV inhibitor inconclusive
CCc1ccccc1N1CSC2=C(C#N)C(c3ccccc3F)CC(=O)N2C1 (stereo unspecified)	NS1 function inh 0.89µM (no result: Pf growth 48h)
CN(CC(=O)Nc1cccc(F)c1)CC(=O)Nc1cccc(S(=O)(=O)N2CCCCCC2)c1	Pf growth 48h inconclusive, HCV inhibitor inconclusive
Cc1ccc2c(c1)C1CN(C)CCC1N2C(=O)CCCN1C(=O)c2cccc3cccc(c23)C1=O (stereo unspecified)	Pf growth 48h 1.9µM, Pf growth 96h 3.7µM, HCV inhibitor inconclusive
CCC(C)(C)C1CCc2[nH]nc(C(=O)NCc3ccccn3)c2C1 (stereo unspecified)	Pf growth 48h 15µM, Pf growth 96h 9.3µM (no result: NS1 function inh)
O=C(Cn1nnc2ccccc2c1=O)NCC1CCC(C(=O)O)CC1 (stereo unspecified)	none
CC(C)Cc1nc(N2CCNCC2)c(C#N)c2c1CCC2	Pf growth 48h inconclusive, HCV inhibitor 3.16µM
COc1ccccc1CNC(=O)[C@H](C)N1C(=O)N2CCc3c([nH]c4ccccc34)[C@@]2(C)C1=O	Pf growth 96h inconclusive, HCV inhibitor inconclusive
CCOc1ccccc1N(CC(=O)NCCSCc1ccco1)S(=O)(=O)c1ccccc1	Pf growth 48h 8.3µM, HCV inhibitor 13µM
COc1ccc(CNC(=O)[C@H](C)N2C(=O)N3CCc4c([nH]c5ccc(OC)cc45)[C@@]3(C)C2=O)cc1	Pf growth 48h inconclusive, Pf growth 96h inconclusive, HCV inhibitor inconclusive
COCCCNC(=O)CCc1c(C)nc2c(c(C)nn2-c2ccccc2)c1C	Pf growth 48h inconclusive, Pf growth 96h inconclusive, HCV inhibitor inconclusive
C[C@@H]1CCC2[C@@H](C)[C@@H](O)O[C@@H]3O[C@@]4(C)CC[C@@H]1[C@@]23OO4 (stereo partly specified)	Pf growth 48h 0.0005µM, Pf growth 96h 0.0004µM (no result: NS1 function inh, SARS PLP yeast, AMA1-RON2 inh, HCV inhibitor)
Cc1c(C(=O)OCCOc2ccccc2)[nH]c2c1C(=O)CCC2	HCV inhibitor 12.6µM (no result: Pf growth 48h)
O=C(OCc1cn([C@@H]2C[C@H](c3ccc(Cl)cc3)N(C(=O)C3CCCCC3)C[C@H]2O)nn1)c1ccccc1	none (no result: NS1 function inh, Pf growth 48h, SARS PLP yeast, Pf growth 96h, HCV inhibitor)
CCOC(=O)c1c(C)[nH]c(C)c1C(=O)CSc1nnc(-c2ccncc2)n1Cc1ccccc1	Pf growth 96h 10.4µM (no result: Pf growth 48h)
CCCCN1C[C@H](CSC)[C@@H](CC(=O)Nc2ccc(OC)cc2)C1=O	none (no result: NS1 function inh, Pf growth 48h, SARS PLP yeast, Pf growth 96h, HCV inhibitor)
CC(C)[C@@H](C(=O)NC1CCCC1)N1C(=O)N2CCc3c([nH]c4ccccc34)[C@@]2(C)C1=O	Pf growth 96h inconclusive, HCV inhibitor inconclusive
Cc1oc(-c2cc(F)ccc2F)nc1CN(C)Cc1ccc2nccnc2c1	Pf growth 48h inconclusive, Pf growth 96h 2.9µM, HCV inhibitor inconclusive
Cc1nc2sc3c(NCc4ccco4)ncnc3c2c2c1COC(C)(C)C2	Pf growth 48h 6.6µM, Pf growth 96h 12µM, HCV inhibitor inconclusive
CCC(=O)c1cc(-c2nc3ccccc3n2C)n(C)c1	none (no result: Pf growth 96h)
Cc1cc(C)cc(NC(=O)Nc2ccc3c(c2)N(C)C(=O)CS3)c1	Pf growth 96h inconclusive (no result: Pf growth 48h)
COc1ccc(C(C(=O)NC2CCCCC2)N(C(=O)CCl)c2ccc(OC)cc2)cc1 (stereo unspecified)	Pf growth 96h 9.3µM, HCV inhibitor 1µM
CCOC(=O)c1c(C)[nH]c(C)c1C(=O)CSc1nnc(-c2ccco2)n1Cc1ccccc1	Pf growth 48h 7.38µM, Pf growth 96h 14.7µM
CCOc1ccc(S(=O)(=O)N(CC)CC)cc1NC(=O)CSCc1c(C)noc1C	Pf growth 48h inconclusive, Pf growth 96h inconclusive (no result: NS1 function inh)
CC1=NN(CCc2ccccn2)C(=O)CC1	none (no result: NS1 function inh, Pf growth 48h, SARS PLP yeast, Pf growth 96h)
O=C(Nc1ccn(Cc2c(F)c(F)cc(F)c2F)n1)c1ccc(COc2ccccc2Cl)cc1	Pf growth 48h inconclusive, Pf growth 96h 0.23µM, HCV inhibitor 13µM
CCN(CC)S(=O)(=O)c1ccc2oc(C(=O)NCc3ccc(C)cc3)c(C)c2c1	Pf growth 48h 9.28µM, HCV inhibitor inconclusive (no result: Pf growth 96h)
COCCCNCCCOc1ccc(C)cc1Br	none
O=C(O)c1ccc(-[n+]2c(-c3ccccc3)cc(-c3ccccc3)cc2-c2ccccc2)cc1	Pf growth 48h inconclusive, Pf growth 96h inconclusive (no result: NS1 function inh)
CCNC(=O)NC(=O)C(C)OC(=O)c1cccn1C (stereo unspecified)	Pf growth 48h 10.4µM (no result: NS1 function inh)
COc1ccc(CCNC(=S)Nc2ccccc2)cc1	Pf growth 48h 10µM, Pf growth 96h inconclusive, HCV inhibitor inconclusive
COc1ccc(C(=O)NCCc2nnc3ccc(SCC(=O)Nc4cc(C)on4)nn23)cc1	Pf growth 48h inconclusive (no result: NS1 function inh)
O=C(/C=N/O)Nc1ccc2sc3ccccc3c2c1	HCV inhibitor 13µM
Cc1ccnc(NC(=O)c2ccc(Cl)c(S(=O)(=O)N3CCCCC3)c2)c1	Pf growth 48h inconclusive, HCV inhibitor 13µM (no result: NS1 function inh)
CN(CC(=O)Nc1ccc(F)c(F)c1F)C(=O)c1ccc(=O)[nH]c1	none
COc1cc(C(=O)Nc2ccc(S(=O)(=O)Nc3nccc(C)n3)cc2)c([N+](=O)[O-])cc1OC	Pf growth 96h inconclusive
CCc1nnc(NC(=O)CSc2ncnc3c2cnn3-c2ccc(OC)cc2)s1	Pf growth 96h 0.0037µM
COc1ccc([N+](=O)[O-])cc1NC(=O)Nc1cccc(Cl)c1	Pf growth 48h 9.28µM, HCV inhibitor inconclusive
Nc1cc(=O)[nH]c(SCC(=O)NC2CCCCCCC2)n1	none (no result: NS1 function inh, Pf growth 48h, Pf growth 96h)
COc1cccc(NC(=S)N(CCCN2CCOCC2)C(C)c2cc3ccccc3o2)c1 (stereo unspecified)	Pf growth 48h inconclusive (no result: NS1 function inh)
CCOC(=O)C1=C(Cn2cnc3ccccc32)NC(=O)NC1c1ccc(OC)cc1 (stereo unspecified)	Pf growth 96h inconclusive (no result: Pf growth 48h)
Cc1ccc(CN(C)C(=O)COc2ccc(S(=O)(=O)N3CCCC3)cc2[N+](=O)[O-])c(C)c1	Pf growth 48h 12µM, Pf growth 96h inconclusive (no result: NS1 function inh)
COc1cc(OC)c(OC)cc1C=O	none (no result: NS1 function inh, Pf growth 48h, Pf growth 96h)
COc1ccc(NC(=S)NCc2ccc(F)cc2)cc1	none
O=C1c2ccccc2C(=O)c2c1cccc2-n1nnc2ccccc21	Pf growth 48h inconclusive
Cc1c(Br)c([N+](=O)[O-])nn1CC(=O)Nc1ccc(Cc2ccncc2)cc1	NS1 function inh inconclusive, Pf growth 96h inconclusive, HCV inhibitor inconclusive
COc1cc(OC)c(C2CC(=O)N3CN(c4ccccc4C)CSC3=C2C#N)cc1OC (stereo unspecified)	NS1 function inh 4µM, Pf growth 48h inconclusive, HCV inhibitor inconclusive (no result: AMA1-RON2 inh)
O=C(OCC(=O)c1c[nH]c2ccccc12)c1ccco1	Pf growth 96h 5.2µM
CC1CCC2C(C)C(=O)OC3OC4(C)CCC1C32OO4 (stereo unspecified)	Pf growth 48h 0.0033µM
